The values that follow come from PMC3218832.

The experiment addresses T1, C-Rel subunit;p52 subunit (Homo sapiens;Homo sapiens, UniProt Q04864;Q00653 1-285;4-332).
T1 sequence 1: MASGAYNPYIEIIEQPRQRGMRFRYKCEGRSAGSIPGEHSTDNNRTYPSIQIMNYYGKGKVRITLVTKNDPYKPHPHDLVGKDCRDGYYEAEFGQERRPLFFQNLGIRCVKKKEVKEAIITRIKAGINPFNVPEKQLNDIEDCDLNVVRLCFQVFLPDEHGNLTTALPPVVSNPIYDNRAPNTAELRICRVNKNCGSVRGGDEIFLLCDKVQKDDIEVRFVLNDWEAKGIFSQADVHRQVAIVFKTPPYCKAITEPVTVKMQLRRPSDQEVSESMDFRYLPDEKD
T1 sequence 2: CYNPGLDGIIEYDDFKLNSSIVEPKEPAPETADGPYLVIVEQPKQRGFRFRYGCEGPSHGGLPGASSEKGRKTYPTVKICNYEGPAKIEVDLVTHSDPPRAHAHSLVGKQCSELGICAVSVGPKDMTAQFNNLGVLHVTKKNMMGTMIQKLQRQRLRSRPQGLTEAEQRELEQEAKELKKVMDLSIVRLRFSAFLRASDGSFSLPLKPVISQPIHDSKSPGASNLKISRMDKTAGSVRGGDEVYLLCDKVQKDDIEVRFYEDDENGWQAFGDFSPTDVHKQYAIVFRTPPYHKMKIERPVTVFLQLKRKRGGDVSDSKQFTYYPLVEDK
As to the kind of experiment: protein binding microarray; high values mean tight binding. Particulars: dsDNA, one strand shown.
Consider GGAAACCTCCT, for which the binding signal is -0.293 z-score.
The same measure for AGATACATCCC: -0.677 z-score.
As for AGATTACCCCC, the figure is 1.12 z-score; as for CGGATCTTCCT, -0.666 z-score; as for CGATGTCTCCT, -0.895 z-score.
CGATAGCTCCT registered a binding signal of -1.09 z-score.
Consider CGATTAATCCC, for which the binding signal is -0.299 z-score.
The same measure for AGGATGTTCCC: -0.0123 z-score; for AGGATCACCCT: -0.421 z-score; for GGGAATCTCCT: 1.35 z-score.
The same measure for CGAGTCTTCCC: -0.153 z-score; for AGAATGCTCCC: -0.456 z-score.
GGAGAAGTCCT returned a binding signal of -0.307 z-score.
Take AAATTGCTCCT: the binding signal is -0.903 z-score.
As for AAAGGTCCCCT, the figure is 0.512 z-score; as for CGGAATCCCCT, 2.31 z-score; as for AAAGTTACCCT, 0.216 z-score.
As for CAGAACCTCCT, the figure is -0.853 z-score; as for GAGTTGTTCCC, -0.104 z-score.
As for AAGAAAGCCCT, the figure is -0.671 z-score; as for GAGAGATTCCC, 0.551 z-score.
GAATTTGTCCC displayed a binding signal of 0.573 z-score.
As for CGGAAATTCCC, the figure is 2.88 z-score; as for GAATATATCCC, -0.351 z-score.
In the case of GAAGTCTTCCC, the binding signal was -0.174 z-score.
As for AGGTTCGCCCT, the figure is -0.838 z-score.
Sequence GAAAAAACCCC registered a binding signal of 2.18 z-score.
The same measure for CGGGTATCCCC: 2.53 z-score.
The same measure for AGAGTGTCCCT: 0.669 z-score; for GGGTACCTCCC: 0.556 z-score.
The same measure for GAAAACCCCCT: 2.86 z-score; for CGGGGCATCCT: 0.458 z-score; for GAGATTGCCCC: 0.621 z-score.
Take CGGAACACCCT: the binding signal is -0.317 z-score.
As for AGATAAGTCCC, the figure is 0.335 z-score; as for CGAGTGGTCCC, -0.428 z-score; as for AAGGTAGCCCC, 0.217 z-score.
As for GAGTGCGCCCC, the figure is -0.0203 z-score.
